MEP2-GFP yeast – modulators of TOR pathway MEP2-GFP in S. cerevisiae; S. cerevisiae MEP2-GFP strain, flow cytometry GFP, 3 h; 100% = DMSO control level; 0.51% of 330,000 active; GFP response vs DMSO, % at 10 µM; AID 2016;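 active = GFP response versus DMSO above a set limit, roughly screen mean plus 3 SD, cut at about 180% in these data; inconclusive = fewer than 70 cells counted for a yeast strain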;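 note: median GFP fluorescence of the barcode-gated MEP2-GFP cells per well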
LAP4-GFP MLPCN – yeast TOR pathway LAP4-GFP modulation. S. cerevisiae LAP4-GFP multiplex, flow cytometry GFP, 3 h; median GFP as percent of DMSO wells. 0.34% of 320,000 active. GFP response vs DMSO, % at 10 µM;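 active = GFP response vs DMSO above a set limit, about the screen mean plus 3 SD, cut at about 150% in these data; inconclusive = under 70 cell events counted for the yeast strain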
AGP1 TOR yeast – alters AGP1-GFP fluorescence in TOR pathway yeast screen. 0.02% of 320,000 active. S. cerevisiae AGP1-GFP multiplex flow cytometry, 3 h; GFP as percent of DMSO wells. AID 2066. GFP response vs DMSO, % at 10 µM;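 active = GFP response relative to DMSO above a set limit, near screen average plus 3 SD, cut at about 150% in these data; inconclusive = fewer than 70 cells counted for the yeast strain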;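 note: median GFP channel fluorescence of the gated AGP1 strain per well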
CIT2-GFP yeast – yeast TOR pathway CIT2-GFP modulation; GFP response vs DMSO, % at 10 µM; S. cerevisiae CIT2-GFP strain, flow cytometry, 3 h; 100 means same as DMSO wells; 0.065% of 320,000 active;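 active = GFP response relative to DMSO above a set limit, near the screen mean plus 3 SD, cut at about 150% in these data; inconclusive = Fewer than 70 cells measured for a yeast strain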;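 note: ratio of well median GFP fluorescence to mean of DMSO wells on the plate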
RPL19A TOR yeast – modulators of TOR pathway RPL19A-GFP in S. cerevisiae; S. cerevisiae RPL19A-GFP strain, flow cytometry, 3 h; active compounds read low; percent response vs DMSO, % at 10 µM; 0.3% of 330,000 active;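 active = percent response vs DMSO below 50%; inconclusive = fewer than 70 events counted for the yeast strain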;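 note: median channel GFP fluorescence of the barcoded RPL19A-GFP strain; ratio of sample median GFP to plate DMSO average so 100% = DMSO; lower means less RPL19A-GFP as with rapamycin TOR inhibition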
The depositor's hits bear a star; [ ] = dose if it differs, or a comment. Most compounds without a hit are left out; they make up all but 0.89% or so of the library.

For Cc1ccc(C(=O)OCC(=O)NC2CCCCC2)cc1S(=O)(=O)N1CCCCC1 the results were MEP2-GFP yeast 109, LAP4-GFP MLPCN 108, AGP1 TOR yeast 108, CIT2-GFP yeast 101 and RPL19A TOR yeast 100.
`Oc1ccc(C2C(c3ccccc3)=NN=C(c3ccccc3F)N2O)c(O)c1` (configuration not stated) gave MEP2-GFP yeast 211*[may fluoresce violet], LAP4-GFP MLPCN 84, AGP1 TOR yeast 22, CIT2-GFP yeast inconclusive and RPL19A TOR yeast 36*[may fluoresce violet].
Screening Cc1oc(-c2cccc(Cl)c2)nc1CN1CCC(C(=O)NCCCN2CC(C)CC(C)C2)CC1 (configuration not stated) returned MEP2-GFP yeast 190*[may fluoresce violet], LAP4-GFP MLPCN 75, AGP1 TOR yeast inconclusive, CIT2-GFP yeast inconclusive and RPL19A TOR yeast 17*[may fluoresce violet].
Screening Cc1c(/C=N/Nc2ccc(C(=O)O)cc2)c2ccccc2n1C returned MEP2-GFP yeast 104, LAP4-GFP MLPCN 159*, AGP1 TOR yeast 88, CIT2-GFP yeast 82 and RPL19A TOR yeast 96.
`CCNC(=S)/N=C(\N)Nc1nc(C)c2cc(C)ccc2n1` gave MEP2-GFP yeast 87, LAP4-GFP MLPCN 137, AGP1 TOR yeast 22, CIT2-GFP yeast inconclusive and RPL19A TOR yeast 46*[may fluoresce violet].
O=S1(=O)Nc2c(ccc3cccnc23)-c2ccccc21 was read as MEP2-GFP yeast 116, LAP4-GFP MLPCN 240*, AGP1 TOR yeast 97, CIT2-GFP yeast 81 and RPL19A TOR yeast 92.
Screening Cc1ccc2nc(NCc3ccc(F)cc3)c3nncn3c2c1 returned MEP2-GFP yeast 152, LAP4-GFP MLPCN 111, AGP1 TOR yeast 90, CIT2-GFP yeast 92 and RPL19A TOR yeast 32*.
For Cc1cc(NC(=O)CSC2=Nc3ccccc3C3=NC(Cc4ccccc4)C(=O)N23)n[nH]1 (configuration not stated) the results were MEP2-GFP yeast 266*[may fluoresce violet], LAP4-GFP MLPCN 86, AGP1 TOR yeast 18, CIT2-GFP yeast inconclusive and RPL19A TOR yeast 52.
Screening CCN(CC)S(=O)(=O)c1cccc(NC(=O)C2CC(=O)N(c3ccc4c(c3)OCCO4)C2)c1 (configuration not stated) returned MEP2-GFP yeast 104, LAP4-GFP MLPCN 104, AGP1 TOR yeast 101, CIT2-GFP yeast 100 and RPL19A TOR yeast 102.
For Cc1cccn2c(=O)c3cc(C(=O)NCc4ccco4)c(=N)n(C4CCCC4)c3nc12 the results were MEP2-GFP yeast 112, LAP4-GFP MLPCN 93, AGP1 TOR yeast 30, CIT2-GFP yeast inconclusive and RPL19A TOR yeast 100.
Screening CNc1ccccc1C(=O)OCC(=O)N(CCOC)c1c(N)n(CC(C)C)c(=O)[nH]c1=O returned MEP2-GFP yeast 101, LAP4-GFP MLPCN 111, AGP1 TOR yeast 106, CIT2-GFP yeast 107 and RPL19A TOR yeast 98.
c1ccc(CCNc2nc(-c3ccncc3)cs2)cc1 was read as MEP2-GFP yeast 100, LAP4-GFP MLPCN 106, AGP1 TOR yeast 97, CIT2-GFP yeast 102 and RPL19A TOR yeast 100.
For CC1(c2ccccc2)NC(=O)N(CC(=O)Nc2ccc3c(c2)CCC3)C1=O (configuration not stated) the results were MEP2-GFP yeast 93, LAP4-GFP MLPCN 91, AGP1 TOR yeast 92, CIT2-GFP yeast 88 and RPL19A TOR yeast 92.
Screening Cc1nn(C)c(C(=O)Sc2ccccc2)c1[N+](=O)[O-] returned MEP2-GFP yeast 99, LAP4-GFP MLPCN 129, AGP1 TOR yeast 110, CIT2-GFP yeast 96 and RPL19A TOR yeast 101.
`O=C(NCC1CCCO1)c1sc(=S)n2c1[nH]c(=O)c1ccc(C(=O)N3CCCCC3)cc12` (configuration not stated) gave MEP2-GFP yeast 206*[may fluoresce violet], LAP4-GFP MLPCN 96, AGP1 TOR yeast inconclusive, CIT2-GFP yeast inconclusive and RPL19A TOR yeast 42*[may fluoresce violet].
For Cc1ccc(C(=O)/C=C/c2ccc(Br)cc2)o1 the results were MEP2-GFP yeast 98, LAP4-GFP MLPCN 112, AGP1 TOR yeast 99, CIT2-GFP yeast 97 and RPL19A TOR yeast 96.
`CN(C)CCN(C(=O)c1ccc2c(c1)OCCO2)c1nc2c(Cl)cccc2s1` gave MEP2-GFP yeast 91, LAP4-GFP MLPCN 90, AGP1 TOR yeast 102, CIT2-GFP yeast 102 and RPL19A TOR yeast 104.

Screens as filed in PubChem BioAssay.
